Source: PubChem BioAssay
Only some compounds are listed: those with a hit (about 1.7% of all), similar ones and a draw of the others.
GLP1R inv ag: inverse agonists of human GLP-1 receptor. AID 624417. HEK293 GLP-1R CRE-luciferase, luminescence, 24 h; GLP-1R form is constitutively active. Potency, µM (top dose mostly 38.3 µM), inactives show at the top dose activity change, negative = inhibition, most hits filed as inhibitors. 410,000 compounds, 1.6% hits. P43220; also: % is scaled to controls: 0 for no effect and ±100 for the full control effect; nearly all actives have a fitted effect of over 55% in size
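GLP-1R inverse agonism mode: basal reporter luminescence in engineered HEK293 cells measured after one day of compound exposure at 37 deg C, with a 12 min room-temperature detection step.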
GLP1R cytotox: cytotoxic in the GLP-1 receptor inverse agonist counter-screen | HEK293 cAMP-luciferase reporter cells, luminescence, 24 h | Potency, µM (highest dose often 38.3 µM), for the others: at the top dose activity change, negative = inhibition, hits mostly inhibitors | 410,000 compounds, 0.13% hits | AID 624418;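 also: loss of luciferase light is scored as toxicity; % is scaled to controls: 0 for no effect and ±100 for the full control effect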
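1536-well qHTS counterscreen of the MLSMR; 200 cells/uL, 12 h pre-incubation, 23 nL cpd, 24 h at 37 deg C 5% CO2, luciferase detection reagent, 12 min RT, luminescence. Inhibition = undesired.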
PTHR1 agonist: PTHR1 (human) receptor agonism; HEK293 GP2 PTHR1 cells, GloSensor cAMP luminescence, 1 h; Potency, µM (doses to about 115 µM), for the others: at the highest dose activation, hits mostly activators; 410,000 compounds, 0.075% hits; also: nearly all actives have a fitted effect of over 55% in size
Target sequence (Q03431 whole entry, looked up): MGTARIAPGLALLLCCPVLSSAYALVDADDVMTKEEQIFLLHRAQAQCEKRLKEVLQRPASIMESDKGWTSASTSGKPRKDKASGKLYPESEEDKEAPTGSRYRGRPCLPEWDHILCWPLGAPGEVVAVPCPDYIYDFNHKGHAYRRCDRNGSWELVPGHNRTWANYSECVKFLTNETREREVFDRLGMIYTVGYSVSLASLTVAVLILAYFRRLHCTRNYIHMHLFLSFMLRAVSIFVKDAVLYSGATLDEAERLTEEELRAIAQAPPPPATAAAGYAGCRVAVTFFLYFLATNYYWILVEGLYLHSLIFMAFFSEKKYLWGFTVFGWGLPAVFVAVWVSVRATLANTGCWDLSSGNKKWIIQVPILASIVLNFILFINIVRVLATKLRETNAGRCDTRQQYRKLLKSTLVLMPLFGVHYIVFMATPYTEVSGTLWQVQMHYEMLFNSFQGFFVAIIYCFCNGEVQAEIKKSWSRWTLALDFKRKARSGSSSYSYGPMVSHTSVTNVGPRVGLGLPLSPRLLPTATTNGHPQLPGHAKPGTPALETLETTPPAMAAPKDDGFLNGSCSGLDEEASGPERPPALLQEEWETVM
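HEK-293-derived GP2 cells expressing PTHR1 and a GloSensor cAMP reporter, 3,000/well, plated overnight, given luciferin plus IBMX (each 0.5 mM as added) for 1 h at 37 °C, then compound for 1 h at 37 °C. Luminescence was read after 15 min at room temperature.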
GLP-1R agonist: agonists of human GLP-1 receptor; HEK293 GLP-1R CRE-luciferase, luminescence, 4-6 h; cells express a hypersensitive GLP-1R form; Potency, µM (titrated, usually from 45.6 µM), inactives show top-dose activation, usual class: activators; 380,000 compounds, 0.007% hits; AID 624172; also: % of control where 0% means no effect
Active calls of the source: *; [ ] = dose if it differs, or a comment. Calls follow the shape of the dose curve; as a rule, active = well fitted curve in the direction sought with a large enough effect; inconclusive = small, poorly fitted or top-dose-only effect, or another doubt; inactive = no such curve, though single readings can be large; an effect the other way counts as inactive or inconclusive. Potency is read from the fitted curve at half-maximal effect.

What do the screens show for `Fc1ccc(N/N=C/c2ccncc2)c(F)c1`?
GLP1R inv ag: 1.41µM*; GLP1R cytotox: -15.1%; PTHR1 agonist: -15.5%; GLP-1R agonist: 10.2%

How did COc1ccc(CNS(=O)(=O)c2csc(C(N)=O)c2)cc1OC do in these assays?
GLP1R inv ag: 7.1%; GLP1R cytotox: 7.9%; PTHR1 agonist: 18.7%; GLP-1R agonist: 3.9%

Results for C/C=C/c1ccc(OCCCCOc2ccc(OC)cc2)c(OC)c1 ?
GLP1R inv ag: inconclusive; GLP1R cytotox: 19.6%; PTHR1 agonist: -13.7%; GLP-1R agonist: 8.3%

How did CCN(Cc1ccccc1)C(=O)C1CCN(c2ncnc3c2nc2n3CCCCC2)CC1 do in these assays?
GLP1R inv ag: -10.8%; GLP1R cytotox: -9.8%; PTHR1 agonist: -15.1%; GLP-1R agonist: 12.8%

What do the screens show for `c1ccc(C(Cc2nc(-c3ccccn3)no2)c2ccccc2)cc1`?
GLP1R inv ag: 10µM*; GLP1R cytotox: 1.4%; PTHR1 agonist: -4.8%[57.5 µM]; GLP-1R agonist: -7.6%

What do the screens show for `CCCCCCCCN1C(=O)[C@H](CC(=O)NCc2cccs2)C[C@@]2(C(=O)OCC)CCCC=C12`?
GLP1R inv ag: 10µM*; GLP1R cytotox: -18.0%; PTHR1 agonist: -69.6%; GLP-1R agonist: -2.1%

What do the screens show for `CC(NC(CCc1ccccc1)C(=O)O)C(=O)N1CCCC1C(=O)O` (configuration not stated)?
GLP-1R agonist: -0.5%

How did COc1cc(NC(=O)C2CCN(S(=O)(=O)c3ccc4[nH]c(=O)oc4c3)CC2)cc(OC)c1 do in these assays?
GLP1R inv ag: 15.9%; GLP1R cytotox: 4.2%; PTHR1 agonist: 0.767µM*; GLP-1R agonist: -5.7%

How did O=C(CCNS(=O)(=O)c1ccccc1)NCCCSc1ccccc1 do in these assays?
GLP1R inv ag: 10.5%; GLP1R cytotox: 8.1%; PTHR1 agonist: -30.0%; GLP-1R agonist: -3.9%

How did C/C(=N\Nc1cc(N2CCCCC2)nc(C)n1)c1ccc(Br)cc1 do in these assays?
GLP1R inv ag: 10µM*; GLP1R cytotox: inconclusive; PTHR1 agonist: -12.4%; GLP-1R agonist: 10.8%

How did Cc1ccc(S(=O)(=O)n2cnc3cc([N+](=O)[O-])ccc32)cc1C do in these assays?
GLP1R inv ag: 6.5%; GLP1R cytotox: 0.4%; PTHR1 agonist: inactive; GLP-1R agonist: 0.1%

How did Cc1nn(-c2ccccc2)c(Cl)c1C(=O)Nc1nnc(C2CCCCC2)s1 do in these assays?
GLP1R inv ag: 8.91µM*; GLP1R cytotox: -7.5%; PTHR1 agonist: -27.4%; GLP-1R agonist: -4.9%

What do the screens show for `CCCSCCCNC(=O)c1cc2n(n1)CCCN(Cc1ccc(C)cc1)C2=O`?
GLP1R inv ag: -3.3%; GLP1R cytotox: 0.8%; PTHR1 agonist: -48.6%

Results for CCCCCC(=O)N1C[C@H](O)[C@@H](n2cc(-c3ccc(F)cc3)nn2)C[C@@H]1c1ccc(Cl)cc1 ?
GLP1R inv ag: 10µM*; GLP1R cytotox: inconclusive; PTHR1 agonist: inactive; GLP-1R agonist: 5.1%

What do the screens show for `C=C1N[C@]2(C(=O)COC(C)=O)[C@@H](C[C@H]3[C@@H]4CCC5=CC(=O)C=C[C@]5(C)[C@H]4[C@@H](O)C[C@@]32C)O1`?
GLP-1R agonist: 6.0%

What do the screens show for `O=C(c1ccc(=O)[nH]c1)N1CCN(S(=O)(=O)c2cc(C(F)(F)F)ccc2Cl)CC1`?
GLP1R inv ag: -30.8%; GLP1R cytotox: 10.0%; PTHR1 agonist: inactive; GLP-1R agonist: 0.6%

Results for CC(C)CN1CC(=O)N2C(c3ccccc3)c3[nH]c4ccccc4c3C[C@H]2C1=O (some centres not stated) ?
GLP1R inv ag: 10µM*; GLP1R cytotox: -11.2%; PTHR1 agonist: inactive; GLP-1R agonist: 2.9%

How did CCn1nc(-c2ccccc2)c(-c2ccccc2)c(C(=O)Nc2ccc(NC(C)=O)cc2)c1=O do in these assays?
GLP1R inv ag: -1.0%; GLP1R cytotox: 1.1%; PTHR1 agonist: inactive

How did Cc1ccccc1C(=O)Nc1ccc2oc(-c3ccc(Cl)c(Cl)c3)nc2c1 do in these assays?
GLP1R inv ag: -4.8%; GLP1R cytotox: -12.7%; PTHR1 agonist: -20.1%

Results for Cc1cc(C)cc(N(CC(=O)Nc2cccc(C)n2)S(=O)(=O)c2c(C)noc2C)c1 ?
GLP1R inv ag: 8.91µM*; GLP1R cytotox: -5.4%; PTHR1 agonist: inactive; GLP-1R agonist: -2.0%

What do the screens show for `CNC[C@H](O)c1cccc(O)c1`?
GLP1R inv ag: 70.1%; GLP1R cytotox: 12.8%; PTHR1 agonist: inconclusive; GLP-1R agonist: inconclusive
